Rows were chosen to be rich in hits. Some 9.9% of all compounds tested hit in one or more screens of this group.
HPGD block = qHTS Assay for Inhibitors of HPGD (15-Hydroxyprostaglandin Dehydrogenase) | Potency, µM, actives largely listed as inhibitors | purified HPGD, NADH fluorescence kinetic, PGE2 substrate | 15-hydroxyprostaglandin dehydrogenase [NAD(+)] (Homo sapiens), P15428 | 4.3% of 150,000 active; active means well fitted inhibition curve with a large enough effect, not every such curve was filed as active; inconclusive means small, poorly fitted or top-dose-only effect, or another doubt; inactive means no such curve, though single readings can be large or run the other way
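NADH formation kinetics: reaction with 30 uM PGE2 and 1 mM NAD+ (final), 20 nM enzyme, Tris-HCl pH 8 with Tween 20, after 15 min compound preincubation at room temperature. Fluorescence change, last versus first of five reads.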
ALDH1A1 inh = qHTS Assay for Inhibitors of Aldehyde Dehydrogenase 1 (ALDH1A1). Purified ALDH1A1, NADH fluorescence, propionaldehyde substrate. 7.3% of 220,000 active. Potency, µM (doses to about 75.3 µM), actives largely listed as inhibitors. Aldehyde dehydrogenase 1A1 (Homo sapiens), P00352; active means well fitted inhibition curve with a large enough effect, not every such curve was filed as active; inconclusive means small, poorly fitted or top-dose-only effect, or another doubt; inactive means no such curve, though single readings can be large or run the other way
Target sequence (P00352 whole entry, looked up): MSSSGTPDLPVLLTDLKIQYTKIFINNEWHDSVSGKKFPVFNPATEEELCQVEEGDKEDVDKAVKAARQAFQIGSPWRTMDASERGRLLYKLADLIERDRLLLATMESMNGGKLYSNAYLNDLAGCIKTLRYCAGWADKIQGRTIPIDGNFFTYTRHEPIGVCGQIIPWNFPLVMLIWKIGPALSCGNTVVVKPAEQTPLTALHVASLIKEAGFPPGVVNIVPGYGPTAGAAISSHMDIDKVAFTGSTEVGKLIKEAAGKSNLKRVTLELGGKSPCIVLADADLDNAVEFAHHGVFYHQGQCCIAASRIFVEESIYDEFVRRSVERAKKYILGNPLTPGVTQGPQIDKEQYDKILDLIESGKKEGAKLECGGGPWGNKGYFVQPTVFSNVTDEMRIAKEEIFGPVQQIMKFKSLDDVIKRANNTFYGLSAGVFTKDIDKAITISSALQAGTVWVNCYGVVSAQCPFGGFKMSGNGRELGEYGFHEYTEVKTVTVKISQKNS
Tau fluor counter = Counterscreen qHTS for Inhibitors of Tau Fibril Formation, Fluorescence Polarization; tau K18 P301L Alexa594 fluorescence, heparin fibrillization; Potency, µM (top dose mostly 57.7 µM); 0.93% of 280,000 active; AID 1463, 2008; further: nearly all actives have a fitted effect of over 55% in size
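Human K18 P301L tau (15 uM unlabeled plus 0.24 uM Alexa 594-labeled, final) in 100 mM sodium acetate pH 7 was mixed with compound and 20 uM heparin and incubated 6 hr at 37 C.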
Tau FP inhib = qHTS for Inhibitors of Tau Fibril Formation, Fluorescence Polarization; K18 P301L tau heparin fibrillization, Alexa594 FP, 6 h; Potency, µM (top dose mostly 57.7 µM), usual class: inhibitors; 0.39% of 280,000 active; AID 1468, 2008; further: nearly all actives have a fitted effect of over 55% in size
Target sequence (P10636 561-689 P618L limits assumed): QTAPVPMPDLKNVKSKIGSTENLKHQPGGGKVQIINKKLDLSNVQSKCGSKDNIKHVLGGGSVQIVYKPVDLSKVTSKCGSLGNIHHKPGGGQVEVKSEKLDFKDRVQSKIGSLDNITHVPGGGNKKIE
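Steps: dispense K18 P301L tau (15 uM plus 0.24 uM Alexa 594 tracer, final) in pH 7 sodium acetate; add compound; add heparin (20 uM final); incubate 6 hr, 37 C; add ThT (30 uM final); after 1 hr ambient, read FP.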
Tau ThT inhib = qHTS for Inhibitors of Tau Fibril Formation, Thioflavin T Binding. recombinant tau K18 P301L, heparin-induced fibrillization, ThT fluorescence. 2.1% of 270,000 active. Microtubule-associated protein tau (Homo sapiens), P10636. Potency, µM (series often up to 57.4 µM), usual class: inhibitors; further: nearly all actives have a fitted effect of over 55% in size
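Fibril formation assay: tau K18 P301L at 15 uM with trace Alexa 594 label, heparin inducer 20 uM, pH 7 sodium acetate buffer, 37 C for 6 hr; endpoint ThT signal.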
KDM4E inh = qHTS Assay for Inhibitors of Human Jumonji Domain Containing 2E (JMJD2E); Lysine-specific demethylase 4E (Homo sapiens), B2RXH2; JMJD2E catalytic domain, FDH-coupled NADH fluorescence (FDH is formaldehyde dehydrogenase); Potency, µM (highest dose often 57.1 µM), actives largely listed as inhibitors; 1.6% of 230,000 active; active means well fitted inhibition curve with a large enough effect, not every such curve was filed as active; inconclusive means small, poorly fitted or top-dose-only effect, or another doubt; inactive means no such curve, though single readings can be large or run the other way; further: nearly all actives have a fitted effect of over 50% in size
A number is an active result; 0 = inactive; ? = inconclusive; - = not tested or not shown; [ ] = dose if it differs, or a comment. Unless noted, the call rests on the fitted dose curve; in most records, active means well fitted curve in the direction sought with a large enough effect; inconclusive means small, poorly fitted or top-dose-only effect, or another doubt; inactive means no such curve, though single readings can be large; an effect the other way counts as inactive or inconclusive.

SMILES	HPGD block	ALDH1A1 inh	Tau fluor counter	Tau FP inhib	Tau ThT inhib	KDM4E inh
Cn1c2ccccc2c2nnc(SCC(=O)NCc3ccoc3)nc21	-	0	0	0	0	0
Cc1ccc(S(=O)(=O)NCC(=O)N(CC(=O)NCC2CCCO2)CC2CCCO2)cc1 (stereo unspecified)	-	0	0	0	0	0
COC(=O)[C@H]1[C@H]2C[C@@H]3c4[nH]c5cc(OC)ccc5c4CCN3C[C@H]2C[C@@H](OC(=O)c2ccc(N)cc2)[C@@H]1OC	-	-	?	0	14µM	?
COc1ccc2cc(C(=O)Nc3ccc(O)cc3)sc(=O)c2c1OC	25.1µM	0	?	0	?	0
COc1ccc(Cc2nnc(SCC(=O)N3CCCCC3)o2)cc1	-	?	0	0	0	0
Cc1cccc(C)c1NC(=O)C(c1ccccc1)N1CCN(C(=O)c2ccco2)CC1 (stereo unspecified)	0	25µM	0	0	0	0
Cc1ccc(C)c(N2CCN(S(=O)(=O)c3ccc4[nH]c5c(c4c3)CCCCC5)CC2)c1	-	-	?	0	0	-
CCOC(=O)c1cnc2ccc(C)cc2c1OCc1cc(F)cc(F)c1	0	14µM	0	0	0	0
COC(=O)c1ccc(NC(=O)Cn2c(-c3nonc3N)nc3ccccc32)cc1	-	0	0	0	0	0
O=C(N/N=C/c1cn(CC(=O)N2CCOCC2)c2ccccc12)c1cccnc1	-	-	0	0	0	0
CCOC(=O)/C=C/C(=O)Nc1ccc(S(=O)(=O)N2CCCCCC2)cc1	-	3.55µM	0	0	?	0
Cc1c(N)c(C(C)(C)C)cc(C(C)(C)C)c1[N+](=O)[O-]	0	0	0	0	0	0
COc1ccc(Cl)cc1C(=O)Nc1ccc2nc(Nc3cccc(Cl)c3)cc(C)c2c1	-	-	16µM[quencher]	0	?	-
COc1cc(C(=O)Nc2ccc(S(=O)(=O)N3CCCCC3C)cc2)cc(OC)c1OC (stereo unspecified)	0	?	?	0	0	0
CCOC(=O)c1c(C)[nH]c(N=Nc2cc(C(=O)O)cc(C(=O)O)c2)c1C	-	-	0	0	?	0
CCOC(=O)c1ccccc1NC(=S)N1CC(C)CC(C)C1 (stereo unspecified)	0	25µM	0	0	0	?
Cc1ccc(-c2c(C(=O)NCCc3ccccc3)oc(=O)c3ccccc23)cc1	-	-	0	0	0	-
O=C(CN1CCN(CC(=O)c2ccc(F)cc2)CC1)Nc1ccccc1Cl	?	2.2µM	0	0	0	0
CCOC(=O)c1ccc(NC(=S)N2CCSC2c2ccc(OC)cc2)cc1 (stereo unspecified)	0	?	?	25.1µM	?	0
CCn1c(SCC(=O)Nc2sc3c(c2C#N)CCC(C(C)(C)C)C3)nnc1-c1ccco1 (stereo unspecified)	0	39.8µM	0	0	0	0
CCc1ccc2oc(-c3cc(N)ccc3Cl)nc2c1	?	?	14µM[quencher]	0	?	?
CCN1CCN(c2nc(C)nc3c2sc(=S)n3C)CC1	10µM	?	0	0	?	0
CC1(C)CNC(=O)c2sc(NC(=O)c3ccccc3Cl)nc2C1	-	12.6µM	0	0	0	0
O=C1NC(c2ccccc2)=C(c2ccc3ccccc3n2)C(c2ccccc2)N1 (stereo unspecified)	0	0	0	?	?	?
Cc1ccc(S(=O)(=O)N(C(=O)c2ccco2)c2cc3sc(=O)oc3c3ccccc23)cc1	?	32µM	?	22µM	14µM	14µM
SMILES	HPGD block	ALDH1A1 inh	Tau fluor counter	Tau FP inhib	Tau ThT inhib	KDM4E inh
O=C1C[C@@H](c2ccc(O[C@@H]3O[C@H](CO)[C@@H](O)[C@H](O)[C@H]3O)cc2)Oc2cc(O)ccc21	0	0	0	0	0	0
Cc1ccc(NC2=C(NC(=O)c3ccccc3)C(=O)c3ccccc3C2=O)cc1Cl	20µM	20µM	?	?	15.8µM	0
Cc1ccc(C)c(N2CCN(S(=O)(=O)c3cc(C(=O)Nc4ccc(Oc5ccccc5)cc4)ccc3F)CC2)c1	-	-	0	?	0	-
CC(=O)c1ccc(NC(=O)CN(C)CC(=O)Nc2cccc(F)c2)cc1	-	0	0	0	0	0
Cc1ccc(S(=O)(=O)Nc2ccc(NC(=O)/C=C/C(=O)O)cc2)cc1	-	35µM	0	0	0	0
CC1CN(C(=O)Nc2ccc(C(=O)NCCc3ccc(Cl)cc3)cc2)c2ccccc2S1 (stereo unspecified)	-	-	0	0	0	-
Cc1cc(C=O)c(C)n1-c1ccc2c(c1)OCO2	-	1.4µM	0	0	?	0
CCOC(=O)CCN1C(=O)[C@H]2[C@H]3[C@H](O)[C@H](O)C/C(=N/OCC(C)C)[C@@H]3CC[C@@H]2C1=O	-	0[13.5 µM]	0[11.6 µM]	0[11.6 µM]	0[11.5 µM]	-
CCC(=O)Nc1cccc(OCc2cc(=O)n3cc(C)ccc3n2)c1	-	-	0	0	0	-
Cc1ccc(C)c(-n2nnnc2SCC(=O)c2ccc3c(c2)NC(=O)CO3)c1	0	0.631µM	0	0	0	0
Cc1nc2cc(N3CCN(C)CC3)c(NC(=O)Cc3ccccc3)cc2c(=O)n1Cc1ccccc1	-	17.8µM	0	0	0	?
Cc1ccc(C(=O)NCCSCc2ccc(Cl)cc2Cl)cc1[N+](=O)[O-]	?	?	0	0	0	0
Cc1nc(CNC(=O)CC2C(=O)NCCN2Cc2cccc(Oc3ccccc3)c2)cs1 (stereo unspecified)	-	?	0	0	0	?
CCOC(=O)c1sc(NC(=O)CSc2ncn[nH]2)c(C#N)c1C	0	0	0	0	0	0
Cc1ccc(CNC(=O)COc2ccc(C)nc2[N+](=O)[O-])cc1	0	0	0	0	0	0
Oc1ccc(/C=N/Nc2cccc3cccnc23)c(O)c1	16µM	?	7.9µM[quencher]	0	6.3µM	0
Cc1ccc(C2C(C(N)=S)=C(N)OC3=C2C(=O)CC(C)(C)C3)cc1 (stereo unspecified)	0	14µM	0	0	?	0
NCCNC(=S)S	3.5µM	3.2µM	-	-	-	-
O=S(=O)(NC1CCCCC1)c1cccc(-c2nnc(-c3ccccc3)o2)c1	18µM	?	0	0	0	?
CCCCN1C(=O)C(=O)N(CC(=O)Nc2cc(OCC)c(N3CCOCC3)cc2OCC)C1=O	-	0	0	0	0	0
C/C=C/c1ccc(OCCCCOc2ccccc2C(C)=O)c(OC)c1	14.1µM	?	0	0	?	0
CC(=O)N1CCC(N(Cc2ccco2)C(=O)Nc2cccc(C)c2)CC1	-	-	0	0	0	-
OCC1OC(c2ccccc2)C=CC1Oc1ccc(C2CCCC2)cc1 (stereo unspecified)	-	0[13.5 µM]	0[11.6 µM]	0[11.6 µM]	0[11.5 µM]	-
c1ccc2c(c1)oc1c(Nc3ccc(CN4CCOCC4)cc3)ncnc12	0	20µM	0	0	0	?

Source: PubChem BioAssay
